Reference: PubChem BioAssay AID1159580 (chemical genetic matrix, 2015)
The whole screen tested about 5,500 compounds, of which about 2,000 (36%) were called active. Roughly 18% stayed inconclusive and do not appear here. Cut-off read from the data, not from the text of the source: active = normalized growth mostly below about 0.91 (no sharp cut-off); inconclusive = no clear call, values can overlap the other calls; inactive = mostly above about 0.92. The list shows a part of the results.

Experiment: chemical genetic growth profiling, strain panel (AID 1159580);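 note: tested at 20 µM; growth read once vehicle control cultures reached saturation at 30 °C; 1 = growth at the plate median or of vehicle wells; lower values mean less growth of the strain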
Conditions: growth OD

Measured: normalized growth

COc1cc2ccc(=O)oc2c2ccoc12
inactive: S. cerevisiae deletion strains, locus YJR066W, strain TOR1, active compounds read low 0.965 | S. cerevisiae deletion strains, locus YKL009W, strain mrt4, active compounds read low 0.902 | S. cerevisiae deletion strains, locus YKL068W, active compounds read low 0.999 | S. cerevisiae deletion strains, locus YKL085W, strain MDH1 (second series), active compounds read low 0.999 | S. cerevisiae deletion strains, locus YKL085W, strain MDH1, active compounds read low 0.999 | S. cerevisiae deletion strains, locus YKR001C, strain vps1, active compounds read low 0.901 | S. cerevisiae deletion strains, locus YKR026C, strain gcn3, active compounds read low 0.999 | S. cerevisiae deletion strains, locus YKR091W, strain srl3, active compounds read low 0.998 | S. cerevisiae deletion strains, locus YLL026W, active compounds read low 0.982 | S. cerevisiae deletion strains, locus YLL041C, strain sdh2, active compounds read low 0.991 | S. cerevisiae deletion strains, locus YLR039C, strain RIC1, active compounds read low 1.09 | S. cerevisiae deletion strains, locus YLR058C, strain SHM2, active compounds read low 0.987 | S. cerevisiae deletion strains, locus YLR102C, strain apc9, active compounds read low 1.01 | S. cerevisiae deletion strains, locus YLR113W, strain HOG1, active compounds read low 1.09 | S. cerevisiae deletion strains, locus YLR262C, strain YPT6 (second series), active compounds read low 0.948 | S. cerevisiae deletion strains, locus YLR262C, strain YPT6, active compounds read low 1.06 | S. cerevisiae deletion strains, locus YLR268W, strain sec22, active compounds read low 0.97 | S. cerevisiae deletion strains, locus YLR342W, strain FKS1, active compounds read low 1.01 | S. cerevisiae deletion strains, locus YLR370C, strain arc18, active compounds read low 0.982 | S. cerevisiae deletion strains, locus YLR371W, strain rom2, active compounds read low 0.947 | S. cerevisiae deletion strains, locus YLR384C, strain iki3, active compounds read low 0.986 | S. cerevisiae deletion strains, locus YLR418C, strain cdc73, active compounds read low 0.918 | S. cerevisiae deletion strains, locus YML016C, strain PPZ1, active compounds read low 0.991 | S. cerevisiae deletion strains, locus YML124C, strain tub3, active compounds read low 1 | S. cerevisiae deletion strains, locus YMR058W, strain fet3, active compounds read low 0.941 | S. cerevisiae deletion strains, locus YMR078C, strain ctf18, active compounds read low 0.977 | S. cerevisiae deletion strains, locus YMR125W, strain sto1, active compounds read low 1.02 | S. cerevisiae deletion strains, locus YMR129W, active compounds read low 0.971 | S. cerevisiae deletion strains, locus YMR205C, strain PFK2, active compounds read low 0.993 | S. cerevisiae deletion strains, locus YMR223W, strain ubp8, active compounds read low 0.937 | S. cerevisiae deletion strains, locus YMR231W, strain pep5, active compounds read low 0.98 | S. cerevisiae deletion strains, locus YMR263W, strain SAP30, active compounds read low 0.976 | S. cerevisiae deletion strains, locus YMR307W, strain GAS1, active compounds read low 1.09 | S. cerevisiae deletion strains, locus YNL067W, strain RPL9B, active compounds read low 0.977 | S. cerevisiae deletion strains, locus YNL128W, strain TEP1, active compounds read low 0.871 | S. cerevisiae deletion strains, locus YNL183C, strain NPR1, active compounds read low 0.977 | S. cerevisiae deletion strains, locus YNL233W, strain BNI4, active compounds read low 0.982 | S. cerevisiae deletion strains, locus YNL271C, strain bni1, active compounds read low 0.956 | S. cerevisiae deletion strains, locus YNL298W, strain CLA4, active compounds read low 0.954 | S. cerevisiae deletion strains, locus YNL307C, strain MCK1, active compounds read low 1.01 | S. cerevisiae deletion strains, locus YNR049C, strain mso1, active compounds read low 1.02 | S. cerevisiae deletion strains, locus YNR052C, strain pop2, active compounds read low 0.925 | S. cerevisiae deletion strains, locus YOL012C, strain htz1 0.781 | S. cerevisiae deletion strains, locus YOL147C, strain pex11, active compounds read low 0.981 | S. cerevisiae deletion strains, locus YOR061W, strain CKA2, active compounds read low 1 | S. cerevisiae deletion strains, locus YOR069W, strain VPS5, active compounds read low 0.988 | S. cerevisiae deletion strains, locus YOR070C, strain gyp1, active compounds read low 0.966 | S. cerevisiae deletion strains, locus YOR136W, strain idh2, active compounds read low 0.971 | S. cerevisiae deletion strains, locus YOR144C, strain elg1, active compounds read low 0.986 | S. cerevisiae deletion strains, locus YOR184W, strain ser1, active compounds read low 0.994 | S. cerevisiae deletion strains, locus YOR231W, strain MKK1, active compounds read low 0.991 | S. cerevisiae deletion strains, locus YOR265W, strain rbl2, active compounds read low 0.952 | S. cerevisiae deletion strains, locus YOR270C, strain vph1, active compounds read low 0.814 | S. cerevisiae deletion strains, locus YOR316C, strain cot1, active compounds read low 0.981 | S. cerevisiae deletion strains, locus YPL240C, strain hsp82, active compounds read low 0.965 | S. cerevisiae deletion strains, locus YPL241C, strain CIN2, active compounds read low 0.997 | S. cerevisiae deletion strains, locus YPL256C, strain CLN2, active compounds read low 1.06 | S. cerevisiae deletion strains, locus YPR119W, strain clb2, active compounds read low 0.99 | S. cerevisiae deletion strains, locus YPR141C, strain kar3, active compounds read low 1 | S. cerevisiae deletion strains, locus YPR167C, strain met16, active compounds read low 0.97 | S. cerevisiae deletion strains, strain wtn01, active compounds read low 0.969 | S. cerevisiae strains, strain wild type, active compounds read low 1.02
active: S. cerevisiae deletion strains, locus YKL160W, strain elf1, active compounds read low 0.894 | S. cerevisiae deletion strains, locus YLL001W, strain dnm1, active compounds read low 0.87 | S. cerevisiae deletion strains, locus YLR027C, strain aat2, active compounds read low 0.911 | S. cerevisiae deletion strains, locus YLR221C, strain rsa3, active compounds read low 0.873 | S. cerevisiae deletion strains, locus YLR258W, strain gsy2, active compounds read low 0.87 | S. cerevisiae deletion strains, locus YLR320W, strain mms22, active compounds read low 0.752 | S. cerevisiae deletion strains, locus YLR357W, strain rsc2, active compounds read low 1.16 [resistant] | S. cerevisiae deletion strains, locus YML032C, strain rad52, active compounds read low 0.737 | S. cerevisiae deletion strains, locus YML120C, strain ndi1, active compounds read low 0.844 | S. cerevisiae deletion strains, locus YNL071W, strain lat1, active compounds read low 0.913 | S. cerevisiae deletion strains, locus YNL209W, strain ssb2, active compounds read low 0.919 | S. cerevisiae deletion strains, locus YNL248C, strain rpa49, active compounds read low 0.458 | S. cerevisiae deletion strains, locus YNL250W, strain rad50, active compounds read low 0.856 | S. cerevisiae deletion strains, locus YNL322C, strain KRE1 (second series), active compounds read low 0.793 | S. cerevisiae deletion strains, locus YOR001W, strain rrp6, active compounds read low 0.732 | S. cerevisiae deletion strains, locus YOR080W, strain dia2, active compounds read low 0.891 | S. cerevisiae deletion strains, locus YOR083W, strain WHI5, active compounds read low 0.801 | S. cerevisiae deletion strains, locus YOR106W, strain vam3, active compounds read low 0.755 | S. cerevisiae deletion strains, locus YOR290C, strain snf2, active compounds read low 0.821 | S. cerevisiae deletion strains, locus YPL051W, strain arl3, active compounds read low 0.863 | S. cerevisiae deletion strains, locus YPL078C, strain atp4, active compounds read low 0.858 | S. cerevisiae deletion strains, locus YPL106C, strain sse1, active compounds read low 0.748 | S. cerevisiae deletion strains, locus YPR163C, strain tif3, active compounds read low 0.884
